Laboratory results: PubChem BioAssay AID1159580 (chemical genetic matrix, 2015)
The whole screen tested about 5,500 compounds, of which about 2,000 (36%) were called active. About 18% were inconclusive and are not listed. No stated cut-off is given here; in the data, active means normalized growth mostly below about 0.91 (no sharp cut-off); inconclusive means no clear call, values can overlap the other calls; inactive means mostly above about 0.92. This is one part of the list.

Experiment: chemical genetic growth profiling, strain panel (AID 1159580);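 further: tested at 20 µM; growth read once vehicle control cultures reached saturation at 30 °C; 1 = growth at the plate median or of vehicle wells; lower values mean less growth of the strain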
Settings: S. cerevisiae deletion strains, growth OD
[1] = locus YHR030C, strain SLT2, hits give low values
[2] = locus YHR079C, strain IRE1, hits give low values
[3] = locus YJL095W, strain BCK1, hits give low values
[4] = locus YJR066W, strain TOR1, hits give low values
[5] = locus YLR113W, strain HOG1, hits give low values
[6] = locus YNL183C, strain NPR1, hits give low values
[7] = locus YOR231W, strain MKK1, hits give low values
[8] = locus YPL256C, strain CLN2, hits give low values
[9] = locus YDL101C, strain DUN1, hits give low values

Measured: normalized growth

C[n+]1ccccc1/C=N\O
inactive: [1] 0.981 | [2] 0.987 | [3] 0.996 | [4] 0.932 | [5] 0.997 | [6] 0.934 | [7] 1 | [8] 0.974

CN1C(=O)CN=C(c2ccccc2)c2ccccc21
inactive: locus YAL013W, strain DEP1, hits give low values 1.01 | locus YBR229C, strain ROT2, hits give low values 0.997 | locus YCL061C, strain MRC1, hits give low values 0.999 | [9] 0.995 | locus YDR150W, strain NUM1, hits give low values 0.86 | locus YEL061C, strain CIN8, hits give low values 1 | locus YGR078C, strain PAC10, hits give low values 1 | [1] 1.03 | locus YHR087W, strain rtc3, hits give low values 0.995 | locus YJR043C, strain POL32, hits give low values 1.01 | locus YJR075W, strain HOC1, hits give low values 0.994 | locus YKL190W, strain CNB1, hits give low values 1 | locus YLR039C, strain RIC1, hits give low values 1.02 | locus YLR058C, strain SHM2 (second series), hits give low values 1.01 | locus YLR085C, strain ARP6, hits give low values 1.02 | locus YLR262C, strain YPT6, hits give low values 1.01 | locus YML094W, strain GIM5, hits give low values 1 | locus YMR219W, strain ESC1, hits give low values 1 | locus YMR263W, strain SAP30, hits give low values 0.981 | locus YMR307W, strain GAS1, hits give low values 1.02 | locus YNL153C, strain GIM3, hits give low values 1 | locus YNL298W, strain CLA4 (second series), hits give low values 1.01 | locus YNL322C, strain KRE1, hits give low values 0.991 | locus YNR030W, strain Alg12, hits give low values 1.02 | locus YPL055C, strain LGE1, hits give low values 0.854 | locus YPL241C, strain CIN2, hits give low values 1.05 | locus YPR135W, strain CTF4, hits give low values 0.979

Cc1cc(SCc2[nH]nc3oc(=O)cc(C)c23)c(Cl)cc1Cl
inactive: locus YAR019C, strain CDC15, hits give low values 0.979 | locus YBL105C, strain PKC1, hits give low values 0.993 | locus YBR135W, strain CKS1, hits give low values 0.984 | locus YBR136W, strain MEC1, hits give low values 0.987 | locus YBR160W, strain CDC28, hits give low values 0.986 | locus YDL017W, strain CDC7, hits give low values 0.988 | locus YDL028C, strain MPS1, hits give low values 0.991 | [9] 0.989 | locus YDL108W, strain KIN28, hits give low values 0.98 | locus YDL132W, strain cdc53, hits give low values 0.987 | locus YDL214C, strain PRR2, hits give low values 1.01 | locus YDR052C, strain DBF4, hits give low values 0.981 | locus YDR054C, strain cdc34, hits give low values 0.983 | locus YDR226W, strain ADK1, hits give low values 0.972 | locus YDR477W, strain SNF1, hits give low values 1.01 | locus YER123W, strain YCK3, hits give low values 0.993 | locus YER133W, strain GLC7, hits give low values 1.03 | locus YFL009W, strain cdc4, hits give low values 0.984 | locus YFL029C, strain CAK1, hits give low values 0.979 | locus YFR003C, strain YPI1, hits give low values 0.994 | locus YFR019W, strain FAB1, hits give low values 0.995 | locus YFR028C, strain CDC14, hits give low values 0.99 | locus YGR040W, strain KSS1, hits give low values 1.01 | locus YGR052W, strain FMP48, hits give low values 1.03 | locus YGR092W, strain DBF2, hits give low values 0.973 | [1] 1.1 | [2] 0.992 | locus YHR082C, strain KSP1, hits give low values 1.13 | locus YHR205W, strain SCH9, hits give low values 0.968 | locus YIL147C, strain SLN1, hits give low values 0.979 | [3] 0.947 | locus YJL128C, strain PBS2, hits give low values 0.933 | locus YJL157C, strain FAR1, hits give low values 1 | locus YJR016C, strain ILV3, hits give low values 0.994 | locus YJR066W, strain TOR1 (second series), hits give low values 0.983 | [4] 1.05 | locus YKL048C, strain ELM1, hits give low values 0.993 | locus YKL067W, strain YNK1, hits give low values 1.01 | locus YKL101W, strain HSL1, hits give low values 1.01 | locus YKL193C, strain SDS22, hits give low values 0.982 | locus YKL203C, strain TOR2, hits give low values 1.04 | [5] 1 | locus YLR133W, strain CKI1, hits give low values 0.998 | locus YLR403W, strain SFP1, hits give low values 0.996 | locus YML070W, strain DAK1, hits give low values 1.02 | locus YMR001C, strain CDC5, hits give low values 0.99 | locus YMR205C, strain PFK2 (second series), hits give low values 1.03 | locus YMR277W, strain FCP1, hits give low values 0.981 | locus YNL006W, strain LST8, hits give low values 0.984 | locus YNL020C, strain ARK1, hits give low values 0.981 | locus YNL161W, strain CBK1, hits give low values 1.01 | [6] 1.05 | locus YNL207W, strain RIO2, hits give low values 0.986 | locus YNL222W, strain SSU72, hits give low values 0.979 | locus YNL307C, strain MCK1 (second series), hits give low values 0.994 | locus YOL078W, strain AVO1, hits give low values 0.998 | locus YOL136C, strain PFK27, hits give low values 1.01 | locus YOR061W, strain CKA2, hits give low values 0.973 | locus YOR119C, strain RIO1, hits give low values 1.08 | [7] 0.985 | locus YOR329C, strain SCD5, hits give low values 0.989 | locus YPL031C, strain PHO85, hits give low values 0.988 | locus YPL153C, strain RAD53, hits give low values 0.987 | locus YPL204W, strain HRR25, hits give low values 0.97 | locus YPL209C, strain IPL1, hits give low values 0.991 | [8] 1.08 | locus YPR025C, strain CCL1, hits give low values 0.99 | locus YPR106W, strain ISR1, hits give low values 1 | locus YPR111W, strain DBF20, hits give low values 0.974 | strain NNK1, hits give low values 0.985 | strain TSCII, hits give low values 0.98
